HCMV antiviral – inhibitors of human cytomegalovirus. HFF cells, HCMV-luciferase reporter, 72 h; active compounds read low. activity change, negative = inhibition, % at 57.5 µM. 410,000 tested, 4.5% active; in the data active = activity change below about -60%; inconclusive = no clear call, values can overlap the other calls; inactive = above about -39%
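Screen run at 2 compound doses on HFFs infected with reporter HCMV, MOI 1 PFU/cell. Luciferase activity from cell lysates at 72 h post infection gave inhibition relative to buffer-only and Salinomycin wells.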
VACV Venus inh – vaccinia inhibition (Venus reporter). Vaccinia virus Venus reporter expression, fluorescence. Potency, µM (highest dose often 36.5 µM), most hits filed as inhibitors. 330,000 tested, 0.46% active. AID 720580; calls by dose curve; tested in A549 cells; note: nearly all actives have a fitted effect of over 30% in size
Vaccinia mCherry – inhibitors of vaccinia virus infection (mCherry reporter signal); Potency, µM (titrated, usually from 36.5 µM), hits mostly inhibitors; AID 720579; 310,000 tested, 0.63% active; Vaccinia virus mCherry reporter infection, fluorescence; calls by dose curve; tested in A549 cells; note: nearly all actives have a fitted effect of over 35% in size
LASV entry inh – Lassa virus entry inhibition; Lassa virus pseudotype entry inhibition, cell reporter; Potency, µM (top dose mostly 37.9 µM), hits mostly inhibitors; 300,000 tested, 1.2% active; AID 540256; calls by dose curve; tested in HEK293 cells; note: nearly all actives have a fitted effect of over 50% in size
MARV entry inh – Marburg virus entry inhibition; AID 540276; Potency, µM (series often up to 37.8 µM), most hits filed as inhibitors; Marburg virus pseudotyped entry inhibition, cell reporter; 300,000 tested, 1.8% active; calls by dose curve; tested in HEK293 cells
HCV inh – inhibitors of hepatitis C virus infection. Huh7.5.1 HCVcc-Cre infection, luciferase reporter, 44 h. 340,000 tested, 3.4% active. Potency, µM (titrated, usually from 41.8 µM), actives largely listed as inhibitors. AID 651820; active = well fitted inhibition curve with a large enough effect; inconclusive = small, poorly fitted or top-dose-only effect, or another doubt; inactive = no such curve, though single readings can be large or run the other way
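Luciferase read-out (15 sec integration) after a 15 min room-temperature substrate step quantifies HCVcc-Cre infection. Cells, 1,000 per well, had compound added 4 h post-plating, then virus at ~0.5 moi, and were cultured 44 h.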
A number is an active result; - = inactive; ? = inconclusive; . = no result shown. Shown are actives, neighbours in structure and some others; about 7.8% of the full set was active somewhere.

SMILES | HCMV antiviral | VACV Venus inh | Vaccinia mCherry | LASV entry inh | MARV entry inh | HCV inh
O=C(Cc1c[nH]c2ccccc12)NNCc1ccc(N(CCCl)CCCl)cc1 | ? | - | - | 3.55µM | 1.58µM | ?
C=CCNC(=O)CC(=O)N/N=C/c1ccc(F)cc1 | - | - | - | ? | - | -
COc1cc(C=O)cc(OC)c1[N+](=O)[O-] | . | - | - | . | . | .
CCCn1c(CN2CCN(C(=O)OCC)CC2)nc2cc([N+](=O)[O-])ccc21 | -76 | - | - | ? | ? | ?
CCCOc1ccc(C(=O)N(Cc2ccccc2Cl)C2CCS(=O)(=O)C2)cc1 (configuration not stated) | - | - | - | - | - | .
C[C@H]1CCCCO[C@H](CN(C)CC2CCCCC2)[C@@H](C)CN([C@@H](C)CO)C(=O)c2cc(NS(=O)(=O)c3ccccc3)ccc2O1 | -63 | ? | - | . | . | .
O=C1N(Cc2cccc(Cl)c2)C[C@@H]2C[C@@H](c3cccn3-c3ccccn3)N3CCC[C@@]123 | - | - | - | ? | ? | 6.3µM
Cn1nc(-c2ccccc2)cc1NC(=O)Nc1ccccc1F | - | - | - | - | - | -
O=C(/C=C/c1ccccc1)NC(NC(=S)Nc1cc(Cl)ccc1Cl)C(Cl)(Cl)Cl (configuration not stated) | - | ? | 10µM | ? | ? | ?
CCOc1ccc(NC(=O)c2ccc3c(c2)OCCO3)cc1S(=O)(=O)N(CC)CC | - | . | . | . | . | 2.82µM
CC(C)C1CC(CCNCc2ccc(N(C)C)cc2)(c2ccccc2)CCO1 (configuration not stated) | ? | - | ? | ? | ? | 11µM
O=C(c1cc(COc2cccc3cnccc23)on1)N1CCCC(CCCO)C1 (configuration not stated) | -86 | . | . | . | . | 1.4µM
COc1ccccc1NS(=O)(=O)c1ccc(NN=C2CCCC2)c([N+](=O)[O-])c1 | -79 | - | - | - | ? | ?
Cc1cccc(-c2nc3c4ccccc4nc(N4CCN(c5cc(C)ccc5C)CC4)n3n2)c1 | - | - | - | . | - | .
CCNc1ccc(C(=O)OCC)cc1NC(=O)c1cccc(S(=O)(=O)N(C)c2ccccc2)c1 | - | - | - | ? | ? | 8.9µM
Cc1ncc2c(c1CNC(=O)c1cncs1)CCN(C(=O)c1ccc(C(C)(C)C)cc1)C2 | . | ? | - | . | . | .
COC(=O)c1ccc(C(=O)OC)c(NC(=O)CN2CCN(c3ccccc3)CC2)c1 | - | - | - | ? | 9.2µM | -
COC(=O)/C(=N\OCc1ccc(C#N)cc1)c1c(C)nn(C)c1C | -100 | - | - | - | - | -
O=C(N/N=C/c1cc([N+](=O)[O-])ccc1O)c1ccc(COc2ccc3c(c2)CCC3)o1 | -96 | - | ? | ? | ? | -
Cc1noc2ncnc(Sc3ccc(Cl)cc3)c12 | -79.2 | - | . | - | ? | ?
COC(=O)CNC(=O)/C=C/c1cc(Br)ccc1OC | - | - | - | - | ? | ?
CC#CCN1c2ccccc2[C@]23CCC(=O)N(Cc4ccco4)C2=NC(C(=O)OC)=C(C(=O)OC)[C@H]13 | . | . | . | . | - | .
Cc1cc(C)n(S(=O)(=O)/C=C/c2ccccc2)n1 | -67 | . | . | ? | 5.2µM | ?
O=C1COc2ccc(-c3csc(-c4ccc(F)cc4)n3)cc2N1 | . | - | - | . | . | .
COc1ccc(OC)c(/C=C/C(=O)c2ccc3c(c2)OCCO3)c1 | -100.2 | . | . | . | . | ?
SMILES | HCMV antiviral | VACV Venus inh | Vaccinia mCherry | LASV entry inh | MARV entry inh | HCV inh
CS(=O)(=O)c1ccc(/C=C2\C=Cc3ccccc32)cc1 | . | - | - | . | . | .
CCN1C(Br)=CCc2ccccc21 | . | - | - | . | . | .
COc1cc2c(NC3CCN(C)CC3)nc(N3CCCCC3)nc2cc1OCCCN(C)C | . | 10µM | ? | . | . | .
CCn1c2ccccc2c2cc(/C=N/NC(=O)c3ccncc3)ccc21 | - | - | ? | 5.6µM | ? | ?
CC(=O)CCSc1nnc(-c2cccc(S(=O)(=O)N3CCOCC3)c2)o1 | - | - | - | - | - | -
c1ccc(Nc2nc3ccccc3[nH]2)nc1 | -67.5 | - | - | ? | - | -
CCN(CC)CCn1c2c(c(SCC(=O)Nc3nc(C)cs3)nc1=O)CCCC2 | -80 | - | - | - | ? | ?
Cc1csc2ncnc(N3CCN(C(=S)Nc4ccc(C(F)(F)F)cc4)CC3)c12 | -71 | . | . | . | . | -
COC(=O)C1=C(C)N(CCc2cc(OC)c(OC)c(OC)c2)C(=O)NC1c1ccc(Br)cc1 (configuration not stated) | . | . | . | - | - | .
O=C1c2ccccc2C(=O)c2c(NCc3cccnc3)cccc21 | ? | - | - | - | - | ?

Screens from PubChem.
